Records with an inconclusive call do not appear. Active and inactive are the calls of the source. Rule for the calls: active = hit-call score of the fitted dose curve at least 0.9, where 1 is the maximum; inconclusive = response in the unintended direction; inactive = score below 0.9.
Target: rat Vasopressin 1 Receptor (V1), Avpr1a (gene 25107) (UniProt P30560)
Assay: NVS_GPCR_rV1: NovaScreen (NVS) G Protein-Coupled Receptor Assay for rat Vasopressin 1 Receptor (V1) (AID 2283316)
In short: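 Concentration-response up to 50 uM for chemicals passing a threshold such as 30% inhibition in an initial duplicate 25 uM screen. Displacement of radioligand from rat liver membranes measured after 1.5 h by filtration and scintillation.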

Chain of rat Vasopressin 1 Receptor (V1), Avpr1a (gene 25107) (P30560 whole entry, looked up): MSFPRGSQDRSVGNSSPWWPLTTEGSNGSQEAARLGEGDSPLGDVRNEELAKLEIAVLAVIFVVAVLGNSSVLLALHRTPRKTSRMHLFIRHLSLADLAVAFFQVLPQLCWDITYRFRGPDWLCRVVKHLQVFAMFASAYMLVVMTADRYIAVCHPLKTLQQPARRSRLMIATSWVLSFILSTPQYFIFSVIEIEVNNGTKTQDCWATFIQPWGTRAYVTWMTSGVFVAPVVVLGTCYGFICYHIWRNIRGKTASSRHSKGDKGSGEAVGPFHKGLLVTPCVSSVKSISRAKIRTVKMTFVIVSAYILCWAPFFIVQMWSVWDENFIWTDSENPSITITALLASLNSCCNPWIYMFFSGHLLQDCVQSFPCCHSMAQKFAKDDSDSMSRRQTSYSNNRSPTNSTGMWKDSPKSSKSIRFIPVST

| SMILES | outcome |
| --- | --- |
| CCCN(C1CCN(C(=O)C2CCNCC2)CC1)[C@@H]1CCc2ccc(OC)cc2C1 | inactive |
| Cc1ccc(N)cc1O | inactive |
| O=C(CCCCCCCCc1cccnc1)N1CCC(C=C(c2ccccc2)c2ccccc2)CC1 | inactive |

Target: rat Opioid Receptor, Non-selective Binding, Oprm1 (gene 25601) (UniProt P33535)
Sequence (P33535 whole entry, looked up): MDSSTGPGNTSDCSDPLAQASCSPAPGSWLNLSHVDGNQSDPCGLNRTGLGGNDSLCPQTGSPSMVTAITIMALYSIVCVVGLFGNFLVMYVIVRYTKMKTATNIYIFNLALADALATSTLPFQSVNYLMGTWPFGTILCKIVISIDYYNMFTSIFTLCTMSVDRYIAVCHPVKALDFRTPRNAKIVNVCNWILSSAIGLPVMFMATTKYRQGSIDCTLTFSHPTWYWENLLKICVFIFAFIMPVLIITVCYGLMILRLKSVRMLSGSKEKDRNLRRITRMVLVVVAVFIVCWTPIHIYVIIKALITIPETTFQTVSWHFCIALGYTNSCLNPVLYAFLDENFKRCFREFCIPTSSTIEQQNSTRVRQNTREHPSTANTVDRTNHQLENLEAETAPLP
Assay: NVS_GPCR_rOpiate_NonSelective: NovaScreen (NVS) G Protein-Coupled Receptor Assay for rat Opioid Receptor, Non-selective Binding (AID 2283318)
Experimental: NVS_GPCR_rOpiate_NonSelective is a biochemical, single-readout assay that uses extracted gene-proteins from Rat forebrain membranes in a tissue-based cell-free assay. Measurements were taken 1.5 hours after chemical dosing in a 48-well plate.NVS_GPCR_rOpiate_NonSelective is one of one assay component(s) measured or calculated from the NVS_GPCR_rOpiate_NonSelective assay. It is designed to make measurements of radioligand binding, a form of binding reporter, as detected with scintillation counting signals by Filter-based radiodetection technology.Data from the assay component NVS_GPCR_rOpiate_NonSelective was analyzed into 1 assay endpoint. This assay endpoint, NVS_GPCR_rOpiate_NonSelective, was analyzed in the positive analysis fitting direction relative to DMSO as the negative control and baseline of activity. Using a type of binding reporter, loss-of-signal activity can be used to understand changes in the binding as they relate to the gene Oprm1. Furthermore, this assay endpoint can be referred to as a primary readout, because the performed assay has only produced 1 assay endpoint. To generalize the intended target to other relatable targets, this assay endpoint is annotated to the gpcr intended target family, where the subfamily is rhodopsin-like receptor.
Binding assays used specific radioligands (tritiated, iodinated) with non-radioactive competitive displacement ligands in agonist or antagonist protocols (as indicated) and various reference compounds and inhibitors to titrate specific binding to receptors and transporters. Most enzyme assays (CYPs, kinases, phosphatases, proteases, HDACs) used recombinant protein and specific substrates (fluorescence mostly, some colorimetric and radioactive) and inhibitors, followed by a biochemical separation of substrate and product. All assays for the biochemical HTS were initially run in duplicate at a single concentration (10 uM for CYP450 assays and 25 uM for all others). […] Each assay was run with positive and negative controls, and concurrent controls on every plate. The follow-up (secondary) screen tested active chemical-pairs in concentration series, as well as a few additional assays not tested in the primary screen, some selected negative inactives, and several cases re-run in the concentration series for confirmatory purposes.

| SMILES | AC50 | outcome |
| --- | --- | --- |
| CNS(=O)(=O)c1cc(C(=O)N2CCC(CCN3C4CCC3CC(n3c(C)nc5ccccc53)C4)(c3cccc(F)c3)CC2)c(Cl)cc1F (stereo unspecified) | 10.1 µM (active) | – |
| CN(C)c1ccc(N=NS(=O)(=O)O)cc1 | 31.6 µM (active) | – |
| CCn1nc(Cc2ccccc2)cc1C1CCN(C[C@H]2C[C@H](N(C)[C@@H](C(=O)O)C(C)C)C[C@@H]2c2cccc(F)c2)CC1 | 4.11 µM (active) | – |
| O=C(O)CC(O)C(=O)O (stereo unspecified) | – | inactive |
| CCN(C(=O)c1cc(C)cc(OC[C@H](C)Nc2ccncc2)c1)C(C)C | – | inactive |
| CCc1cc(SCc2sc(-c3ccc(C(F)(F)F)cc3)nc2CN2CCN(c3ccc(OC)cc3)CC2)ccc1OCC(=O)O | – | inactive |
| Cc1[nH]cnc1C[C@H]1CCc2c(C)c3ccccc3n2C1=O | 9.93 µM (active) | – |
| COc1cccc(-c2ccc(/C=C\CN3CCCCCC3)cc2Cl)c1 | 11.2 µM (active) | – |
| CC[C@H]1CC[C@H](NCc2cc3c(cc2OC)[C@H]2C[C@H]2C(=O)N3C)[C@H](c2ccccc2)N1 | 2.58 µM (active) | – |

Test system: NCBI gene 24521
Assay: NVS_IC_rKATPCh: NovaScreen (NVS) Ion Channel Assay for rat Potassium Channel, ATP-Sensitive (KATPCh) (AID 2283319)
Experimental: NVS_IC_rKATPCh is a biochemical, single-readout assay that uses extracted gene-proteins from Rat cortical membranes in a tissue-based cell-free assay. Measurements were taken 2 hours after chemical dosing in a 48-well plate.NVS_IC_rKATPCh is one of one assay component(s) measured or calculated from the NVS_IC_rKATPCh assay. It is designed to make measurements of radioligand binding, a form of binding reporter, as detected with scintillation counting signals by Filter-based radiodetection technology.Data from the assay component NVS_IC_rKATPCh was analyzed into 1 assay endpoint. This assay endpoint, NVS_IC_rKATPCh, was analyzed in the positive analysis fitting direction relative to DMSO as the negative control and baseline of activity. Using a type of binding reporter, loss-of-signal activity can be used to understand changes in the binding as they relate to the gene Kcnj1. Furthermore, this assay endpoint can be referred to as a primary readout, because the performed assay has only produced 1 assay endpoint. To generalize the intended target to other relatable targets, this assay endpoint is annotated to the ion channel intended target family, where the subfamily is potassium channel.
Binding assays used specific radioligands (tritiated, iodinated) with non-radioactive competitive displacement ligands in agonist or antagonist protocols (as indicated) and various reference compounds and inhibitors to titrate specific binding to receptors and transporters. Most enzyme assays (CYPs, kinases, phosphatases, proteases, HDACs) used recombinant protein and specific substrates (fluorescence mostly, some colorimetric and radioactive) and inhibitors, followed by a biochemical separation of substrate and product. All assays for the biochemical HTS were initially run in duplicate at a single concentration (10 uM for CYP450 assays and 25 uM for all others). Assay-chemical combinations meeting a pre-defined threshold (e.g., 30% inhibition and other criteria defined below) were then run in singleton concentration-response format with maximum concentration of 20 uM for CYPs and 50 uM for all others. Each assay was run with positive and negative controls, and concurrent controls on every plate. The follow-up (secondary) screen tested active chemical-pairs in concentration series, as well as a few additional assays not tested in the primary screen, some selected negative inactives, and several cases re-run in the concentration series for confirmatory purposes.

| SMILES | outcome | AC50 |
| --- | --- | --- |
| CN(C)c1ccc(N=NS(=O)(=O)O)cc1 | inactive | – |
| CCCCCCCCO | inactive | – |
| CCc1cc(SCc2sc(-c3ccc(C(F)(F)F)cc3)nc2CN2CCN(c3ccc(OC)cc3)CC2)ccc1OCC(=O)O | – | 35.9 µM (active) |
| CCOc1cccc(-n2cc(C(=O)N3CCN(c4cc(C(=O)O)c5ccccc5c4)CC3)nc2-c2ccc(C)cc2)c1 | – | 21.2 µM (active) |
